This note sets out measurements from ChEMBL document CHEMBL3988442, “University of Dundee, Small-Polar-MMV Screening Library” (2021).

In all, about 69,000 compounds went through this assay and about 950 (1.4%) showed an effect of 50% or more. The full list was thinned out, with strong results kept by preference.

This test has as its system Mycobacterium tuberculosis. The experiment in a line: Cornell M. t heat shock assay. Note: in the data most compounds retested in dose-response had high values. It is filed as functional, organism-based. More on the design: dose or concentration left out as unconfirmed.
For the molecule `CC(C)Oc1ccc(CNC(=O)C2CCS(=O)(=O)C2)cn1` (configuration not stated), the “Percent Effect” value stood at -25.56%.
For `O=C(NC1CCCCC1)N1CCc2onc(COc3cccnc3)c2C1.O=C(O)C(F)(F)F` the value was 9.654%.
For `CC(C)n1ccnc1CN1CCOC(CCc2ccccc2)C1` (configuration not stated), the “Percent Effect” value is given as -0.01061%.
For the molecule `O=C(O)C(F)(F)F.O=C([C@H]1C[C@H]2OCC[C@H]2N(CCc2ccccc2)C1)N1CCCO1`, the “Percent Effect” value came to -5.073%.
For `CN1CCOCC2(CCCN(C(=O)c3cnccn3)C2)C1.O=C(O)C(F)(F)F` (configuration not stated) the value was -11.83%; for `Cc1nc(N2CCCC2)nc2c1CCN(Cc1ccsc1)CC2.O=C(O)C(F)(F)F`, 100.4%; for `Cn1ccc(-c2cc(C(=O)N3CCC(O)CC3)c3ccccn23)n1`, 65.18%.
Take `CCN1C(=O)C2(CCN(CCN(C)C)CC2)c2ccccc21.O=C(O)C(F)(F)F.O=C(O)C(F)(F)F`: the “Percent Effect” value is given as -13.81%.
As for `Cc1ccc(CN2CCn3cc(CN4CCN(C)CC4)nc3C2)cc1.O=C(O)C(F)(F)F.O=C(O)C(F)(F)F.O=C(O)C(F)(F)F`, the “Percent Effect” value is given as -4.711%.
For `Cl.O=C(c1ccnc(C2CCNCC2)c1)N1CCCOCC1` the value was -3.625%.
For `Cl.N#Cc1ccc(NC(=O)C2CSCN2)cc1` (configuration not stated) the value was 75.04%; for `Cc1ccc(CN[C@@H]2COC[C@H]2Cc2cc(C)no2)cc1.O=C(O)CC(O)(CC(=O)O)C(=O)O`, 0.5554%.
For `Cc1cccc(C2CCCCCN2Cc2cn(C)nc2C)c1` (configuration not stated) the value was 5.626%; for `COc1ccc(CN2CCC(c3cc(O)nc(C)n3)C2)c(OC)c1.O=C(O)CC(O)(CC(=O)O)C(=O)O` (configuration not stated), -19.34%; for `CC(=O)N1CCC[C@@H](NCc2ccc(F)cc2)[C@@H]1c1ccc(C)s1`, 15.69%.
Take `CCCC(=O)NCCc1cc(NC)nc(-c2ccccn2)n1`: the “Percent Effect” value is on record as 12.39%.
For `COCCNC(=O)Cn1ccc2ccc(F)cc21`, the “Percent Effect” value is 14.54%.
For `COCC1Cn2nnc(-c3cnn(C)c3)c2CN1Cc1cccs1.O=C(O)C(F)(F)F` (configuration not stated) the value was 17.22%; for `COCCn1cncc1CN1CCCC(C(=O)Cc2ccccc2)C1` (configuration not stated), 2.668%.
In the case of `CCOCC1CC2(CCN(C(=O)c3ncccn3)CC2)CO1` (configuration not stated), the “Percent Effect” value is on record as -17.44%.
For `CCC(CNC(=O)c1ccc(=O)[nH]n1)N1CCc2ccccc2C1` (configuration not stated) the value was -4.669%; for `Cc1cc(C)cc(CNC(C)c2c(C)nn(C)c2C)c1` (configuration not stated), -33.33%.
For the molecule `O=C(O)C(F)(F)F.O=C(c1cscn1)N1CC[C@]2(C[C@@H](OCCN3CCCC3)CO2)C1`, the “Percent Effect” value turned out to be 0.0126%.
Regarding `O=C(O)C(F)(F)F.O=C(O)C(F)(F)F.O=C1NC2(CCN(Cc3cccs3)CC2)CC1c1ccncc1` (configuration not stated), the “Percent Effect” value is on record as -33.96%.
For `COc1ncc(-c2cc(-c3ccn(C)c3)nc(N)c2C#N)cn1` the value was -43.44%; for `CCc1nnc(Nc2cccc(C3CCN(S(=O)(=O)N(C)C)CC3)n2)s1`, -4.928%.
For `Cn1cnc(S(=O)(=O)N2C[C@@H]3CC[C@H](C2)N(Cc2ccccn2)C3)c1` the value was 7.06%; for `CC(=O)c1ccc(NC(=O)NCc2cccc(N(C)C)n2)cc1C`, 63.04%; for `O=C(NCc1ccccn1)[C@@H]1COC[C@H]2CN(C3CCC3)C[C@H]21.O=C(O)C(F)(F)F.O=C(O)C(F)(F)F`, 3.202%.
For `CCOCC(=O)Nc1cccnc1-n1ccnc1C` the value was 3.015%.
With `Cn1cc(CNC2CC3(CCN(S(C)(=O)=O)CC3)c3ccccc32)cn1.O=C(O)C(F)(F)F` (configuration not stated), the “Percent Effect” value was determined as 36.25%.
On to `Cc1ccc(N2CCO[C@H]3CN(Cc4cnn(C)c4)C[C@H]32)nn1.O=C(O)C(F)(F)F.O=C(O)C(F)(F)F`, for which the “Percent Effect” value came out at 3.052%.
On to `Clc1ccc(COCC2CCN(Cc3ccccn3)CC2)cc1.O=C(O)C(=O)O`, for which the “Percent Effect” value turned out to be 53.14%.
For `O=C(NCCCN1CCCCC1)c1ccc(-n2ccc3ccccc32)s1` the value was 102.3%; for `CCc1cc(NCCN2CCNC2=O)n2nc(C)c(C)c2n1`, -8.001%; for `CCCOC1CCCN(c2nc(CC)nc3c2cnn3C)C1` (configuration not stated), 77.82%.
As to `Cc1nccn1CCCn1cncc1-c1ccc2c(c1)CCCN2C.Cl`, the “Percent Effect” value worked out at -22.83%.
For `O=C(NCC(=O)N1CC2(CCCC2)c2c(F)cccc21)C1CC1`, the “Percent Effect” value came out at 55.94%.
As to `COCc1nc2cc(NCc3ccc(CO)o3)ccc2o1`, the “Percent Effect” value is listed as -21.34%.
Regarding `Cc1noc(C2CCN(C(=O)CCc3nccs3)CC2)n1`, the “Percent Effect” value is given as 51.73%.
For `Cc1cccc(C)c1CCNC(=O)N1CCCC2(C1)OCCO2` the value was 5.49%; for `CN(C)S(=O)(=O)N1C[C@H]2C[C@H](C(=O)NCc3ccccc3)[C@@H](C1)O2`, -32.32%; for `Cc1ccc(C(=O)O)cc1-c1cccc(C(C)N(C)C)c1` (configuration not stated), -8.231%.
For `Cc1ccc2c(c1)OCCCC2NCc1nccn1Cc1ccccc1` (configuration not stated) the value was 101.1%; for `Cc1cc(CN2C[C@H](OCC3CCOCC3)[C@H]3COC[C@H]32)oc1C.O=C(O)C(F)(F)F`, 5.146%; for `O=S(=O)(Cc1ccccc1)NCCNc1ccc(-n2cccc2)nn1`, -9.655%.
For `CN(CCO)Cc1cc(Cl)ccc1OCC(O)CN1CCCCCC1` (configuration not stated) the value was 54.32%.
As for `CC(C)c1nc(CSc2nnc(C3CC3)n2CC(N)=O)no1`, the “Percent Effect” value is recorded as -3.28%.
For `Cc1cccc(CN2CC3(CCN(C(=O)N(C)C)CC3)OCC2=O)n1.O=C(O)C(F)(F)F` the value was -24.23%.
On to `Cn1cc(-c2ncc3c(c2C(=O)O)CCN(Cc2ccccn2)C3)cn1.O=C(O)C(F)(F)F.O=C(O)C(F)(F)F`, for which the “Percent Effect” value turned out to be 44.96%.
On to `CC(C)(C)c1n[nH]cc1CNCC1CCN(CC(F)(F)F)C1.Cl` (configuration not stated), for which the “Percent Effect” value stood at -7.348%.
For `CN(C)C(=O)N1CCN(c2ccc3ccc(C(=O)NC4CC4)cn23)CC1` the value was -6.605%; for `Cc1c(C(=O)NC2=NCCS2)cnn1-c1ccc(Br)cc1`, 23.54%; for `COCC(=O)NCc1nn(CCN2CCCC2)c(=O)c2ccccc12`, -7.005%.
With `CC(C)CN1C[C@H](COCc2ccccc2)Oc2ncccc2C1=O`, the “Percent Effect” value was 61.32%.
On to `Cn1c(C2CC2)nc2c1CCN(CC(=O)Nc1nncs1)C2`, for which the “Percent Effect” value is listed as 13.67%.
Take `O=C(O)C(F)(F)F.O=C(O)C(F)(F)F.c1cnc(N2C[C@H]3CN(CC4CCOC4)C[C@H]3C2)nc1` (some centres not stated): the “Percent Effect” value was -39.47%.
As to `Cn1cnc(S(=O)(=O)N2CCCC2)c1Cl`, the “Percent Effect” value came out at 74.4%.
For `COc1cccc(S(=O)(=O)NC(=O)CCC2CCCO2)c1` (configuration not stated) the value was 15.02%; for `COCc1ncn2c1CN(C(=O)c1cccc3cccnc13)CC2.O=C(O)C(F)(F)F`, -14.48%.
For `CCSc1ccccc1C(=O)N(CCOC)Cc1ccoc1` the value was -23.21%; for `CNC(=O)c1cn(C(C)(C)C)c2ncccc12`, 4.278%; for `CCS(=O)(=O)N1CC(=O)N(Cc2ccccc2OC)CC(O)C1` (configuration not stated), 62.67%.
On to `O=C(Nc1ccc(Cl)cn1)c1nn(C2CCS(=O)(=O)C2)c2c1CCCC2` (configuration not stated), for which the “Percent Effect” value is given as 11.75%.
`O=C(NCC1CCCCC1)N1C[C@H]2C[C@H](C(=O)N3CCCC3)[C@@H](C1)O2`: the “Percent Effect” value came out at -29.22%.
As for `CSCC(C)C(=O)NCc1c(C)nc2cc(=O)[nH]n2c1C` (configuration not stated), the “Percent Effect” value was 9.376%.
Consider `Cc1ccccc1NC(=O)c1cncc(C2CCNCC2)n1.Cl`, for which the “Percent Effect” value is recorded as 27.66%.
For `COc1cccc(-c2cccc(-c3ccn(CC4COCCO4)n3)c2)n1` (configuration not stated) the value was -12.43%; for `O=C1c2cnc(N3CCOCC3)nc2CN1C1CCS(=O)(=O)C1` (configuration not stated), 3.438%; for `CCOCC(=O)Nc1ncn(Cc2cccc(Br)c2)n1`, -16.14%.
For `Cc1nc(Nc2nccs2)cc(C2CCCN2C2CCOCC2)n1` (configuration not stated) the value was -17.35%; for `O=C(c1cccnc1Oc1ccc(Cl)cc1)N1CC[C@@H](O)C1`, 54.07%; for `O=C1CN(Cc2nnc(-c3ccc(Br)cc3)o2)CCN1`, 1.317%.
With `O=C(Nc1cnccn1)[C@@H]1C[C@H]2OCC[C@H]2N(Cc2ccsc2)C1.O=C(O)C(F)(F)F`, the “Percent Effect” value is on record as -23.53%.
For `COCCNS(=O)(=O)c1ccc2c(c1)CCN(C(=O)c1cncn1C)C2` the value was 91.56%.
For `CCc1nccn1-c1cccc(C2CCCN2)n1.Cl.Cl` (configuration not stated) the value was 8.16%; for `Cc1cccnc1CN(C)C(C(=O)O)c1ccc(-c2ccn[nH]2)cc1` (configuration not stated), 46.05%; for `CNc1oc(-c2ccc(OC)c(S(=O)(=O)N(C)C)c2)nc1C#N`, 4.952%.
For `CS(=O)(=O)CC(=O)N1C[C@@H]2CN(Cc3ccoc3)CCO[C@@H]2C1` the value was -0.05269%.
As for `Cc1cc(NCCO)nc(-c2ccccc2O)n1`, the “Percent Effect” value is recorded as 5.939%.
For `Cc1cc(C(=O)NC2CCN(CC(N)=O)CC2)nn1C(C)(C)C` the value was 61.29%.
For `O=C(NCc1ccco1)[C@H]1CC[C@@H]2[C@@H](CCN2C2CCC2)O1.O=C(O)C(F)(F)F` the value was -4.585%; for `O=C1CN(C(=O)c2ccc(F)cc2)CC(O)CN1Cc1cccs1` (configuration not stated), 62.26%.
As for `Cc1csc2c(N3CCNC(C(=O)Nc4ccc(F)cc4)C3)ncnc12` (configuration not stated), the “Percent Effect” value is 27.39%.
For `NCC1CCCN(c2nc(-c3ccccc3)nc3c2CCNCC3)C1` (configuration not stated) the value was 69.25%.
For `Cc1cc(C(=O)N2CCN(c3nc4c(C(C)C)cccc4s3)CC2)on1` the value was -0.7761%; for `COCCN1CCCC1c1nccnc1Nc1nccs1` (configuration not stated), -9.826%.
`O=C(NC1CCCCC1)c1nnc2ccc(N3CCOCC3)cc2n1`: the “Percent Effect” value is recorded as 8.79%.
For `Cc1cccc(CN2CCCC2c2cccc(CCC(=O)O)n2)c1` (configuration not stated) the value was -20.44%; for `N#Cc1cccc(CN2C[C@@H]3CN(c4ncccn4)C[C@@H]3C2)c1.O=C(O)C(F)(F)F`, 29.7%; for `CN1CCOC(CNCc2csc(C3CCCCC3)n2)C1` (configuration not stated), -18.06%.
For `c1csc(CN2CCCN(c3ccc(Cn4ccnc4)cn3)CC2)c1` the value was -13.19%; for `Cc1ccc(C(=O)N2C[C@@H]3OCCN(CCN4CCCC4)[C@@H]3C2)cn1.O=C(O)C(F)(F)F`, 8.47%; for `Cc1nccn1Cc1cccc(CNC(=O)c2ccn(C)c(=O)c2)c1`, -21.74%.
For `COc1ccc(-c2cc3nn(CC(N)=O)c(=O)n3c(C)n2)cc1` the value was 28.25%.
On to `Cc1ncc2c(n1)CCCC2NC(=O)c1ccncc1` (configuration not stated), for which the “Percent Effect” value was -6.944%.
For `CCn1nc(C)c2nc(C)nc(NC3CCCC3)c21` the value was 69.93%.
